Data taken from publication PMC4336329 (PLoS ONE, 2015).
Hit rate of the full screen: of about 310,000 compounds, about 14,000 (4.5%) showed an effect of 50% or more. Effects have a minus sign here. The entries come from a sample that favours strong results as a whole.

These compounds were tested against human ether-à-go-go-related gene (hERG) potassium channel (human, UniProt Q12809) (assay: primary screen, population patch clamp on CHO cells stably expressing hERG; higher = less effect of the substance).
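Also: peak tail current of the secondary pulse compared with the same well before compound.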

Sequence of human ether-à-go-go-related gene (hERG) potassium channel (Q12809 whole entry, looked up): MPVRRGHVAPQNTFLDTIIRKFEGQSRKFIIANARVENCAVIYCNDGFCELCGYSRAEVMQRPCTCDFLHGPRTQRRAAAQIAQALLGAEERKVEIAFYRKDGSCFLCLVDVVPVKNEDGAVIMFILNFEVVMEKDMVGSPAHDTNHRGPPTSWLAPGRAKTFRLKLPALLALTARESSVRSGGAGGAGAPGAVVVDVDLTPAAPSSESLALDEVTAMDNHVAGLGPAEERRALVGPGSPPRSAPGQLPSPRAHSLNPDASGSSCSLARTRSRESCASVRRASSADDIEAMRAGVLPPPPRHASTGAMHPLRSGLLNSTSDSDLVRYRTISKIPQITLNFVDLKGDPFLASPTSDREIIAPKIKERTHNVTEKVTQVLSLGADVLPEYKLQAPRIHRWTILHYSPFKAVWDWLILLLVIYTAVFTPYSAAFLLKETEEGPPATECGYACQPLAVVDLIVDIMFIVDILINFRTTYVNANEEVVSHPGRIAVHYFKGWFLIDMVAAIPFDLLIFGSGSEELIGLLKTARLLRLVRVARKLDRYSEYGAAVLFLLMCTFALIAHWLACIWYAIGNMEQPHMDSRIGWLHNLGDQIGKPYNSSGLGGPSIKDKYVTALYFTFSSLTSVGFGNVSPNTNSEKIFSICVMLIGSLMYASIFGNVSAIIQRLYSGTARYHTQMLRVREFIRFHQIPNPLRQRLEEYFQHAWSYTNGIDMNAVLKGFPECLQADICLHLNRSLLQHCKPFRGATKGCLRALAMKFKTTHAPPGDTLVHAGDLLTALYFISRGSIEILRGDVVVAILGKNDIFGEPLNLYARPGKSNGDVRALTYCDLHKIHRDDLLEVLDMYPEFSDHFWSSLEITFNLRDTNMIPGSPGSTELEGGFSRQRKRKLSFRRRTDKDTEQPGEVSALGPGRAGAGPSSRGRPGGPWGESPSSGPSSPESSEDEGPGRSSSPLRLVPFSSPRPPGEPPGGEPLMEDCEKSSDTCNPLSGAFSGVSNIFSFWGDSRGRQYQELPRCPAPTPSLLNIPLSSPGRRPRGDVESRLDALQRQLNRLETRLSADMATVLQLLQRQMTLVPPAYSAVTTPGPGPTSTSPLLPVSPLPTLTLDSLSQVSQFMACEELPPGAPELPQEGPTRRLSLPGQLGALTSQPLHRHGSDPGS

SMILES | hERG current change (%, negative = inhibition) at 10uM
CN1CCN(C(=O)CCN2C(=O)/C(=C/c3cccc(Br)c3)SC2=S)CC1 | 11.4%
CC1CCC(NC(=O)CCCn2sc3ccccc3c2=O)CC1 (stereo not shown) | 15.4%
CC(=O)N1CCOc2ccc(S(=O)(=O)NCCc3ccc(S(N)(=O)=O)cc3)cc21 | 12.2%
COc1ccc(CNC(=O)C2=CC(c3ccc(OC)c(OC)c3)=NS(=O)(=O)N2C)cc1 | -21.8%
CNCCc1ccc(O)c(O)c1.Cl | 12.7%
COC(=O)C1=C(O)/C(=C\c2ccc(OCC(=O)Nc3ccccc3OC)cc2)N=C1C | 0.751%
C/C(=N\NC(N)=O)c1ccc(Cl)cc1 | 6.12%
COc1ccc(C(=O)NC2CC3CCCC(C2)N3CC(C)C)cc1 (stereo not shown) | -34.7%
c1ccc2c(NCCc3c[nH]c4ccccc34)c3ccccc3nc2c1 | -74.7%
O=c1c2c3nc4ccccc4nc3n(CC3CCCO3)c2ncn1CCc1ccccc1 (stereo not shown) | -5.67%
O=C(Nc1cccc(Cl)c1)Nc1ccccc1NS(=O)(=O)c1cccs1 | 24%
Brc1ccccc1C1=Nn2c(nnc2-c2ccccc2)SC1 | 14.5%
COc1ccc(CN2CCN(C(=O)C3CCC(CNS(=O)(=O)c4ccc(C)cc4)CC3)CC2)c(OC)c1OC (stereo not shown) | -27.5%
C=CCOc1ccc(CNCCc2ccc(S(N)(=O)=O)cc2)cc1.Cl | -81.4%
O=C(NCC(=O)N1CCCC(C(F)(F)F)C1)c1ccc2ccccc2c1 (stereo not shown) | -11.3%
C=C(C)Cn1c(N(CCO)Cc2ccccc2)nc2c1c(=O)[nH]c(=O)n2C | -2.53%
Cc1nn(C)cc1/C=N/NC(=O)c1sc2ccccc2c1Cl | -6.47%
Cc1[nH]nc2c1C(c1cccs1)C(C#N)=C(N)O2 (stereo not shown) | 5.07%
Cc1cc(Br)ccc1NC(=O)c1ccc(-n2cncn2)c([N+](=O)[O-])c1 | 12.3%
O=C(Cc1ccccc1)NCCS(=O)(=O)N1CCN(c2cccc(Cl)c2)CC1 | -82.8%
CCOC(=O)N1CCC(NC(=O)CS(=O)(=O)Cc2nc(-c3cccc(Cl)c3)oc2C)CC1 | -18.3%
Cc1nnc(NNS(=O)(=O)c2ccc(Cl)cc2)[nH]c1=O | -17.3%
Fc1ccccc1CNc1nc(-c2cccnc2)nc2ccccc12 | 17.8%

SMILES | hERG current change (%, negative = inhibition) at 10uM
CC(C)CNC(=O)c1cccc(NC(=O)COc2ccc([N+](=O)[O-])cc2)c1 | -57.4%
CCOC(=O)C1(CC2CC2)CCN(Cc2cn[nH]c2-c2ccccc2)CC1 | -79.5%
COc1ccc(NC(=O)CC2Oc3ccc(C)cc3NC2=O)cc1 (stereo not shown) | 11.3%
CCNC(=S)Nc1cc(OCC)c(NC(=O)c2ccco2)cc1OCC | -1.82%
COc1ccc(N2CCN(C(=O)NC3CC(=O)N(c4ccc(OC)cc4)C3)CC2)cc1 (stereo not shown) | -35.9%
CC(C)Cn1c(CN2CCN(C(=O)c3ccco3)CC2)nc2c1c(=O)n(C)c(=O)n2C | -12.2%
CS(=O)(=O)O.OC(CCN1CCCCC1)(c1ccccc1)c1ccccc1 | -36.2%
COc1ccc(CNC(=O)[C@]2(C)CCC[C@@]3(C)C4CC[C@@]5(C)C[C@]4(CCC32)CC5=O)cc1 (stereo partly shown) | 10.2%
O=C(COc1ccc(Cl)cc1)NCCS(=O)(=O)N1CCN(c2ccccc2F)CC1 | 5.38%
O=C(CSc1nc2ncccc2[nH]1)Nc1ccc2c(c1)OCO2 | 9.63%
CN(C)c1ccc(/C=N/NC(=O)c2cccc(N3CCCC3=O)c2)cc1 | 12.7%
CCN(CC)Cc1c(C(=O)N/N=C(\C)c2ccncc2)nnn1-c1nonc1N | -80.3%
O=C(Nc1nc2ccc(S(=O)(=O)N3CCCC3)cc2s1)c1ccco1 | 11.5%
CC1(C)O[C@@H]1COc1c2ccoc2cc2oc(=O)ccc12 | -19.4%
O=C(c1cc(COc2ccccc2)on1)N1CCCC(OCc2cccnc2)C1 (stereo not shown) | -16.6%
[N-]=[N+]=NCCN1CCN(CCc2ccccc2)CCC1=O | 9.16%
Cc1[nH]n(-c2ccc([N+](=O)[O-])cc2)c(=O)c1C=NCC1CCCO1 (stereo not shown) | 0.91%
NC(N)=NC(=O)c1nc(Cl)c(N2CCCCCC2)nc1N | -58.6%
CCOC(=O)C1CCN(C(=O)CS(=O)Cc2nc(-c3ccc(C)cc3)oc2C)CC1 (stereo not shown) | -0.626%
O=C(CCc1nc(-c2ccccc2Cl)no1)NCCc1ccccc1 | 7.08%
Cc1ccc(C(=O)N2CCN(c3cccc(Cl)c3)CC2)cc1C | -13.4%
Cc1ccc(Cn2c(SCC(=O)N(C)C3CCS(=O)(=O)C3)nc3ccccc3c2=O)cc1 (stereo not shown) | -60.8%
COc1c(C)cc(C(=O)C2CCCN(S(=O)(=O)N(C)C)C2)cc1C (stereo not shown) | -66.5%

SMILES | hERG current change (%, negative = inhibition) at 10uM
CCOC(=O)C(C)n1nc(-c2ccccc2)c2ccccc2c1=O (stereo not shown) | 15.9%
O=C(CN1C(=O)c2cccc3cccc1c23)NCc1ccc2c(c1)OCO2 | -13.2%
O=C(N=C1SC2CS(=O)(=O)CC2N1Cc1ccc(F)cc1)C1CCCO1 (stereo not shown) | -5.58%
O=[N+]([O-])c1ccc(N2CCCCC2)c(Cl)c1N1CCCCC1 | 3.77%
COc1cc2c(cc1OC)-c1cc(Nc3ccc(C)cc3)nc(=O)n1CC2 | -8.97%
COC(=O)c1ccc(OCC(O)CN2CCC(C)CC2)cc1 (stereo not shown) | -15.3%
COc1ccc(/C=c2\sc3nc(=O)c(C)nn3c2=O)c(OC)c1 | 23%
CCCCCc1ccc(S(=O)(=O)Nc2cc(C)ccn2)cc1 | 8.41%
COc1cc(SC)ccc1C(=O)N1CCN(c2ccccc2OC)CC1 | -24.5%
O=C(Nn1cnnc1)c1ccc(Br)s1 | 13.9%
O=C(NCCCN1CCOCC1)c1cnn2c(-c3ccccc3)cc(-c3ccccc3)nc12 | -41.3%
CCN(CC)c1ccc(Nc2nc(N3CCOCC3)c3ccccc3n2)cc1 | -71.8%
COc1ccccc1C(=O)NC(CCSC)C(=O)N1CCC(Cc2ccccc2)CC1 (stereo not shown) | -23.1%
O=C(NCc1ccccc1)c1ccco1 | 2.34%
O=C(Nc1nccs1)c1cc(Cl)ccc1[N+](=O)[O-] | -9.55%
COc1ccccc1OCC(=O)NCC(C)NC(=O)COc1ccccc1OC (stereo not shown) | 4.93%
NC1=NC(=O)/C(=C/c2ccccc2OS(=O)(=O)c2ccccc2)S1 | 5.2%
Cc1nc2ccccc2c(=O)[nH]1 | 3.94%
CC(CCc1ccccc1)NC(=O)CN1CCc2ccccc2C1 (stereo not shown) | -22.4%
Cc1cccc(C(=O)Oc2ccc(/C=N/NC(=O)c3ccncc3)cc2)c1 | 3.1%
CC(=O)NC1=NN(C(C)=O)C(C)(CS(=O)(=O)c2ccc3ccccc3c2)S1 (stereo not shown) | -0.325%
Cc1cccc(CCNC(=O)C2CCCN(c3ncnc4c3nc3n4CCCCC3)C2)c1 (stereo not shown) | -59.8%
O=C1N(c2ccccc2)C[C@@H]2C[C@@H](c3cccs3)N3CCC[C@@]123 | -11.5%

SMILES | hERG current change (%, negative = inhibition) at 10uM
CCn1c(CCNC(=O)c2cccs2)nnc1SCC(=O)c1ccc(OC)cc1 | 7.05%
CCOC(=O)N1CCC(N2CCCC(C(=O)c3cc(C)c(OC)c(C)c3)C2)CC1 (stereo not shown) | -57.3%
CN(CC(=O)Nc1ccc(F)c(F)c1)S(=O)(=O)c1cccc2nsnc12 | -26.1%
O=C(COC(=O)c1cccnc1Cl)NCC1CCCO1 (stereo not shown) | 10.8%
CCOC(CNC(=O)c1ccc2c(c1)ncn2-c1cccc(F)c1)OCC | -17.3%
O=C1c2ccccc2C(=O)N1c1ccc(S(=O)(=O)N2CCCCC2)cc1 | 15.4%
CCOC(=O)N1CCC(N2C(=O)c3ccccc3C2Nc2cc(C)cc(C)c2)CC1 (stereo not shown) | -21.8%
CC(=O)Nc1ccc(CN2CCc3c([nH]c4ccccc34)C2c2ccccn2)cc1 (stereo not shown) | -38.5%
CC(=O)NC1(c2cccc(F)c2)CCN(CC(=O)NC(C)C)CC1 | 9.55%
CN1CCN(c2ccccc2NC(=O)c2cccc(OCc3ccccc3)c2)CC1 | -78.9%
COc1ccc(OC)c(NC(=O)C2C(C(=O)O)C3(Cl)C(Cl)=C(Cl)C2(Cl)C3(Cl)Cl)c1 (stereo not shown) | 7.73%
CCOCC(=O)Nc1ccc2c(c1)OCCO2 | 19.6%
Br.Cn1c(=N)n(CC(=O)c2ccc(Br)cc2)c2ccccc21 | -41%
COc1ccc(C(=O)N2CCN(c3ccc(C(C)=O)cc3F)CC2)cc1S(=O)(=O)NC1CC1 | -37.5%
COc1ccccc1NS(=O)(=O)c1cccc(C(=O)N2CCN(Cc3ccc4c(c3)OCO4)CC2)c1 | -61.4%
Cc1nc(C(=O)NC2CCOCC2)sc1C1(C)CC(c2ccccc2)=NO1 (stereo not shown) | -19.8%
O=C(Nc1ccccc1)c1nnn(Cc2ccccc2)c1NC(=O)C(F)(F)F | -7.45%
C=CCCC(=O)NC1CC(C)(C)Cc2c1cnn2-c1cccc(F)c1 (stereo not shown) | -68.4%
COC(=O)c1sccc1NC(=S)N1CCCCC1C (stereo not shown) | -25.6%
CC1CCN(S(=O)(=O)c2ccc3c(c2)N(CC(=O)NCc2cccnc2)C(=O)CS3)CC1 | -53.3%
CC(=O)N1c2ccc([N+](=O)[O-])cc2NC(=O)CC1C (stereo not shown) | 22.2%
Cc1ccc2nc3c(cc(C(=O)NCc4ccco4)c(=N)n3C3CCCC3)c(=O)n2c1 | -75.8%
